Screening results as filed in PubChem BioAssay.
FMDV inh: foot and mouth disease virus antiviral activity | FMDV antiviral cell-based qHTS | Potency, µM (top dose mostly 57.9 µM), usual class: inhibitors | 1.2% of 410,000 active; calls by dose curve; tested in HEK293T cells; also: read-out not given here; nearly all actives have a fitted effect of over 45% in size
Sm TGR inh: blocks Schistosoma mansoni thioredoxin glutathione reductase | purified TGR, DTNB reduction, TNB absorbance 405 nm | Potency, µM (highest dose often 114 µM), actives largely listed as inhibitors | 3% of 360,000 active | AID 485364; also: nearly all actives have a fitted effect of over 60% in size
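First, TGR (20 nM dispensed) and NADPH were mixed with compound. Second, a 15 min room-temperature incubation followed. Third, further NADPH and then DTNB were added to start the reaction. Finally, TNB absorbance was monitored kinetically.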
TbPYK inhibitor: inhibitors of Trypanosoma brucei pyruvate kinase; AID 624173; Potency, µM (titrated, usually from 76.8 µM), most hits filed as inhibitors; 0.12% of 410,000 active; TbPYK enzyme, Kinase-Glo Plus ATP luminescence, 45 min; also: nearly all actives have a fitted effect of over 50% in size
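Luminescent Kinase-Glo Plus end-point after 45 min room-temperature reaction of T. brucei pyruvate kinase started with 130 uM ADP (final). Buffer TEA 50 mM pH 7.2 with KCl, MgCl2, BSA, Tween-20; titration-based qHTS with fitted concentration-effect curves.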
RE007 growth inh: less growth of the S. pombe RE007 Vpr strain. S. pombe RE007 Vpr strain, BacTiter-Glo ATP luminescence, 24 h. Potency, µM (doses to about 92.2 µM), hits mostly inhibitors. 0.21% of 360,000 active; active = well fitted falling curve with a large enough effect; inconclusive = small, poorly fitted or top-dose-only effect; inactive = no such curve, though single readings can be large or run the other way; also: nearly all actives have a fitted effect of over 50% in size
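Fission yeast strain RE007, carrying one chromosomally integrated HIV-1 vpr copy, was seeded at OD 0.01 in PMG+AL medium with 23 nL pinned compound. After 24 h at 30 °C and 99% humidity, viability was read by BacTiter-Glo luminescence.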
Each line names hits and unclear results; the compound was inactive in the other large screens. An excerpt weighted towards active compounds, which were near 3.7% of everything screened. Unless noted, calls follow the shape of the dose curve; as a rule, active = well fitted curve in the direction sought with a large enough effect; inconclusive = small, poorly fitted or top-dose-only effect, or another doubt; inactive = no such curve, though single readings can be large; an effect the other way counts as inactive or inconclusive.

CCOC(=O)/C=c1\s/c(=C(\C#N)C(N)=O)n(-c2ccccc2)c1=O	FMDV inh inconclusive, Sm TGR inh 10µM
Cn1c(=O)c2c(nc(N3CCOCC3)n2Cc2cccc(Br)c2)n(C)c1=O	FMDV inh inconclusive (no result: RE007 growth inh)
CN(C[C@H](c1ccccc1)N(C[C@H](Cc1ccccc1)N(CCc1ccccc1)N=O)N=O)N=O	Sm TGR inh inconclusive
O=c1c2ccccc2sn1-c1ccc(S(=O)(=O)N2CCCCC2)cc1	TbPYK inhibitor inconclusive (no result: FMDV inh, Sm TGR inh)
O=c1c2ccccc2sn1-c1ccc(S(=O)(=O)N2CCCC2)cc1	Sm TGR inh inconclusive, TbPYK inhibitor 6.3µM (no result: FMDV inh)
Cn1cccc1/C=N/N1CCN(Cc2ccccc2Cl)CC1	Sm TGR inh 50µM
O=c1oc2ccccc2c(Cl)c1CN1CCCCC1	FMDV inh inconclusive, Sm TGR inh 4.5µM
CCn1cc(CN(C)C(=O)CSc2nc(-c3ccco3)cc(C(F)(F)F)n2)c(C)n1	FMDV inh 20µM (no result: Sm TGR inh)
CCOCCCN(Cc1ccco1)S(=O)(=O)c1cc2c(cc1Cl)NC(=O)CO2	Sm TGR inh 18µM (no result: RE007 growth inh)
CC(C)N=C1NN=C(c2cccs2)C(CC(=O)O)S1 (centres undefined)	Sm TGR inh 16µM
Cc1ccc(-n2c(=O)c3c(cnn3C)n(CC(=O)Nc3cc(C)ccc3C)c2=O)cc1	none (no result: RE007 growth inh)
CCc1ccc(OCC(=O)Nc2c(C(=O)c3ccc(Br)cc3)oc3ccccc23)cc1	none (no result: RE007 growth inh)
O=C1COc2cc(S(=O)(=O)NCc3ccco3)c(Cl)cc2N1	Sm TGR inh 16µM (no result: RE007 growth inh)
C=C(C(=O)c1ccccc1)C(C(=C)C(=O)c1ccccc1)c1ccc(OC)cc1	FMDV inh 28µM
Nc1c(NCCN2CCCCC2)c2ccccc2oc1=O	Sm TGR inh 28µM
CN(C[C@H](Cc1ccccc1)N(C[C@H](c1ccccc1)N(CCc1ccccc1)N=O)N=O)N=O	Sm TGR inh 13µM
O=C(NC(NNc1ccc([N+](=O)[O-])cc1)(C(F)(F)F)C(F)(F)F)c1ccc(Cl)cc1	FMDV inh inconclusive, Sm TGR inh 22µM
Cc1ccc(NC(=O)Cn2c(=O)oc3cc(S(=O)(=O)N4CCC(C)CC4)ccc32)cc1Cl	none (no result: RE007 growth inh)
COc1cccc(/C=C2\Oc3ccc(O)cc3C2=O)c1O	FMDV inh 11µM
CCOC(=O)N1CCN(S(=O)(=O)c2cc([N+](=O)[O-])ccc2C)CC1	none (no result: Sm TGR inh)
Cc1ccc(CNC(=O)CCCn2c(=O)c3ccccc3n(Cc3ccccc3C)c2=O)cc1	none (no result: RE007 growth inh)
CCOC(=O)C1=C(CSc2nc(C)ccc2C#N)OC(N)=C(C#N)C1c1cccc(OC)c1OC (centres undefined)	Sm TGR inh 13µM, TbPYK inhibitor inconclusive
CCOC(=O)C1CCC(CN(Cc2ccc(Cl)cc2)S(=O)(=O)c2cccc(Cl)c2C)CC1 (centres undefined)	none (no result: RE007 growth inh)
CN(Cc1ccccc1)S(=O)(=O)c1nnc(NC(=O)c2ccccc2Cl)s1	none (no result: RE007 growth inh)
OC1(c2ccc3c(c2)CN(Cc2ccco2)CCO3)CCN(c2ccccc2F)CC1	none (no result: Sm TGR inh, TbPYK inhibitor, RE007 growth inh)
Cc1cnc(-n2ncc(C(=O)NCCc3ccncc3)c2-c2cccs2)nc1-c1ccc(F)cc1	none (no result: Sm TGR inh, TbPYK inhibitor, RE007 growth inh)
COc1ccc(C(CC(=O)c2ccccc2)CC(=O)c2ccccc2)cc1	none
Cc1ccc(C(=O)NNC(=O)c2ccccc2)cc1S(=O)(=O)N1CCCCC1	none
Cn1cccc1/C=N/N1CCN(c2ccccc2)CC1	Sm TGR inh 45µM
O=c1cc(CN2CCCCCCC2)c2ccccc2o1	none (no result: Sm TGR inh)
Cc1ccc(-n2sc3ccccc3c2=O)cc1S(=O)(=O)N1CCCCC1	TbPYK inhibitor 4µM, RE007 growth inh 16µM
Fc1ccccc1/C=N/N1CCN(Cc2ccccc2Cl)CC1	none
CCCC(=O)NCC1(N(C)C)CCCCC1	none (no result: RE007 growth inh)
COc1ccc(CCNC(=O)CSc2nc3ccccc3nc2Cc2ccc(Cl)cc2)cc1OC	FMDV inh inconclusive (no result: RE007 growth inh)
Cc1ccc(NC(=O)CCS(=O)(=O)c2ccc(Br)s2)c(Br)c1	none (no result: RE007 growth inh)
Fc1cccc(CNc2ncnc3ccc(-c4ccoc4)cc23)c1	none (no result: FMDV inh, TbPYK inhibitor, RE007 growth inh)
CCOC(=O)N1CCC(=NNS(=O)(=O)c2cccc([N+](=O)[O-])c2)CC1	Sm TGR inh 28µM
O=c1oc2ccccc2c(N2CCCC2)c1CN1CCCC1	Sm TGR inh 35µM (no result: FMDV inh)
COc1ccc(CN(C(=O)c2ccc(OCC(C)C)cc2)C2CCS(=O)(=O)C2)cc1 (centres undefined)	none (no result: RE007 growth inh)
Cc1cccc(OCC(=O)Nc2nnc(-c3ccco3)s2)c1	Sm TGR inh 14µM
Cc1ccc(CN2CCC(CNc3ncnc4onc(-c5ccc(Cl)cc5)c34)CC2)cc1	FMDV inh inconclusive (no result: RE007 growth inh)
COc1ccc(CNS(=O)(=O)c2cc3c(cc2Cl)NC(=O)CO3)cc1	none
